# Laboratory results published in the supplement of paper PMC10849652.
# About 8,800 targets were measured; listed, in parts, are those with a hit and a random draw of the rest. About 0.5% of all pairs of compound and target were hits. Values without a mark were called inactive.
# Assays:
# Assay in all cases: log2 fold change, soluble protein after heating vs DMSO (PISA); higher = thermal stabilisation; K562 lysate, 10 uM; active = over 0.2 and 3.5 SD of the protein, either way, in both replicates (recomputed)
# ibrutinib = compound: C=CC(=O)N1CCC[C@@H](n2nc(-c3ccc(Oc4ccccc4)cc3)c3c(N)ncnc32)C1 [ibrutinib]
# Outline: (§1)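 K562 pellets were dounce-homogenised in PBS pH 7.4 with 1 mM MgCl2, and the crude extract at 1 mg/mL protein was treated with 10 μM compound for 30 min. Aliquots were heated for 3 min across 48°C-58°C, pooled, and brought to 0.5% NP-40 at 4°C; soluble protein was the supernatant after 21,000xg for 90 min. Soluble protein was quantified by TMTpro 16plex LC-MS/MS with channel sums equalised, and reported as log2 fold change in thermal stability against DMSO controls, with values from duplicates.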
# [1] = compound: CC(=O)c1cnc2ccc(-c3cc(Cl)c(O)c(Cl)c3)nc2c1N[C@H]1CC[C@H](CN(C)C)CC1
# Outline: as §1
# ralimetinib = compound: CC(C)(C)Cn1c(N)nc2ccc(-c3[nH]c(C(C)(C)C)nc3-c3ccc(F)cc3)nc21 [ralimetinib]
# Outline: as §1
# [2] = compound: CC(C)(O)CC(=O)NCCn1ccc2ncnc(Nc3ccc(Oc4cccc(C(F)(F)F)c4)c(Cl)c3)c21
# Outline: as §1
# [3] = compound: CC(C)C1=C2N=C(C=C(N2N=C1)NCC3=CC=CC=C3)NCCCCCCN
# Outline: as §1
# [4] = compound: CC1=C(C(CC(=O)N1)C2=CC=C(C=C2)C(F)(F)F)C(=O)NC3=C(C=C4C(=C3)C=NN4)F
# Outline: as §1
# [5] = compound: CC1=C(C2=C(C=C1)C(=O)C3=CC=CC=C3N2CCCN)C
# Outline: as §1
# [6] = compound: CC1=C(C=C(C=C1)NC(=O)C2=CC(=CC=C2)C(C)(C)C#N)NC3=CC4=C(C=C3)N=CN(C4=O)C
# Outline: as §1
# [7] = compound: CC1=C(C=C(C=C1)NC(=O)C2=CC(=CC=C2)N(C)C)NC(=O)C3=CC=C(C=C3)O
# Outline: as §1
# [8] = compound: CC1=CC=C(C=C1)SC2=C3C=C(SC3=CN=C2)C(=O)N
# Outline: as §1
# Sequence of UniProt Q93074 (Q93074 whole entry, looked up): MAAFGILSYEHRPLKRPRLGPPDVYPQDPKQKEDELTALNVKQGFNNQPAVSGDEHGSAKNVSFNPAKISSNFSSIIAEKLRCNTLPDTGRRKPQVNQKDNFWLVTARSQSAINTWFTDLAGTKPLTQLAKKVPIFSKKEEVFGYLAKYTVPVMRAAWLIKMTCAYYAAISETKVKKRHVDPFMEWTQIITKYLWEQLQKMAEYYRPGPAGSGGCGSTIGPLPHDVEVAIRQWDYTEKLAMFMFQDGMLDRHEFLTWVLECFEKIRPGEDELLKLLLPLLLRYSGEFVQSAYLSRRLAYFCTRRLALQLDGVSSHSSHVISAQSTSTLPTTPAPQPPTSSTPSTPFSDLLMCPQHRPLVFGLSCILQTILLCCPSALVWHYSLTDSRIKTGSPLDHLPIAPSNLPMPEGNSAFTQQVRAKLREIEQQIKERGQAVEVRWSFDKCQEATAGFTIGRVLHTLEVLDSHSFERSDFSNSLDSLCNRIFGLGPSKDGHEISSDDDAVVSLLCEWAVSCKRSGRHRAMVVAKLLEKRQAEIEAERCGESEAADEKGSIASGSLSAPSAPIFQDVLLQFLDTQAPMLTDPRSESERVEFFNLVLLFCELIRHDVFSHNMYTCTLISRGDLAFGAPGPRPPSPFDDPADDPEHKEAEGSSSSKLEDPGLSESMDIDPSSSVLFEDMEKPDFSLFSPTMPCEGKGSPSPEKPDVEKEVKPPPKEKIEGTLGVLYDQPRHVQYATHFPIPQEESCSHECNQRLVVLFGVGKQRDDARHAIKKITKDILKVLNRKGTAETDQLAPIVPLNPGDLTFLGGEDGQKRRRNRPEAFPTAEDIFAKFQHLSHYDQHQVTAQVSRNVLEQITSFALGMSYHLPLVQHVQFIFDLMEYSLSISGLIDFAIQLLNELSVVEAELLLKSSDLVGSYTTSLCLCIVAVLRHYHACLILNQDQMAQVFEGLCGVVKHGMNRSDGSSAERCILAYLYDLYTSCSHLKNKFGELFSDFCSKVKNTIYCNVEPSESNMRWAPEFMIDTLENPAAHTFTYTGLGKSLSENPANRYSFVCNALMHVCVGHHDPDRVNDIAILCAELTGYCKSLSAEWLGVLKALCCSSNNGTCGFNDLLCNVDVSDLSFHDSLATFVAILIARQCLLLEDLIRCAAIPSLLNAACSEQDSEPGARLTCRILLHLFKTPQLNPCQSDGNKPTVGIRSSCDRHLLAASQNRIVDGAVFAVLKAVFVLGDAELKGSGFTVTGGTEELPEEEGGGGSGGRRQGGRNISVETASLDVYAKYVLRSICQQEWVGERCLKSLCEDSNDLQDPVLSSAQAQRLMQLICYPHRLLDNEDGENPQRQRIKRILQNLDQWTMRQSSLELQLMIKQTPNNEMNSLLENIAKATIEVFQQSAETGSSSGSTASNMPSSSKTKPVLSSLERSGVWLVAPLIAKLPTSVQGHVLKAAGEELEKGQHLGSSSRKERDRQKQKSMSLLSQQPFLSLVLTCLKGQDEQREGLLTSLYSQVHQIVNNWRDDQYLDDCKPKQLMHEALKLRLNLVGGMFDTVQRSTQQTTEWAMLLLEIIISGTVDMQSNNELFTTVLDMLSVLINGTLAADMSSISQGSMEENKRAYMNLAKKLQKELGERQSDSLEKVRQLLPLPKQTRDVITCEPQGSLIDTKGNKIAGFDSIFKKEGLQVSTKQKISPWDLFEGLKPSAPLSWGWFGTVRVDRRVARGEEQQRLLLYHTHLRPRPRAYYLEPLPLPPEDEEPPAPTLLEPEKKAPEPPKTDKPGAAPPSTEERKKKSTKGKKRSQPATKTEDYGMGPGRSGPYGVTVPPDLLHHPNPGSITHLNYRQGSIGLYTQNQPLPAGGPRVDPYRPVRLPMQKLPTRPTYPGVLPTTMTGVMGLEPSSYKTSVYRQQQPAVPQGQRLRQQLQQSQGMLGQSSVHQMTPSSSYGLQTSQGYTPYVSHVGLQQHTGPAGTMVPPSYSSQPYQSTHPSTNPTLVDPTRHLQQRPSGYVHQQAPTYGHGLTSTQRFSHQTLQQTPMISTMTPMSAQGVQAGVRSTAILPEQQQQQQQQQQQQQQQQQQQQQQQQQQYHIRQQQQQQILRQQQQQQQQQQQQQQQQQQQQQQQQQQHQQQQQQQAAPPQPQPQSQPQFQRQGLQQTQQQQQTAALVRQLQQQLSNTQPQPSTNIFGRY
# Sequence of UniProt O14880 (O14880 whole entry, looked up): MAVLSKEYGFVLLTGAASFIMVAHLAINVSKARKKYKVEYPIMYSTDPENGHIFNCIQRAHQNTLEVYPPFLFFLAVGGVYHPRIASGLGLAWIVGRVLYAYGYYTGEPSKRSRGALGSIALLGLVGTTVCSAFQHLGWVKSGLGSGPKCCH
# Sequence of UniProt P27448 (P27448 whole entry, looked up): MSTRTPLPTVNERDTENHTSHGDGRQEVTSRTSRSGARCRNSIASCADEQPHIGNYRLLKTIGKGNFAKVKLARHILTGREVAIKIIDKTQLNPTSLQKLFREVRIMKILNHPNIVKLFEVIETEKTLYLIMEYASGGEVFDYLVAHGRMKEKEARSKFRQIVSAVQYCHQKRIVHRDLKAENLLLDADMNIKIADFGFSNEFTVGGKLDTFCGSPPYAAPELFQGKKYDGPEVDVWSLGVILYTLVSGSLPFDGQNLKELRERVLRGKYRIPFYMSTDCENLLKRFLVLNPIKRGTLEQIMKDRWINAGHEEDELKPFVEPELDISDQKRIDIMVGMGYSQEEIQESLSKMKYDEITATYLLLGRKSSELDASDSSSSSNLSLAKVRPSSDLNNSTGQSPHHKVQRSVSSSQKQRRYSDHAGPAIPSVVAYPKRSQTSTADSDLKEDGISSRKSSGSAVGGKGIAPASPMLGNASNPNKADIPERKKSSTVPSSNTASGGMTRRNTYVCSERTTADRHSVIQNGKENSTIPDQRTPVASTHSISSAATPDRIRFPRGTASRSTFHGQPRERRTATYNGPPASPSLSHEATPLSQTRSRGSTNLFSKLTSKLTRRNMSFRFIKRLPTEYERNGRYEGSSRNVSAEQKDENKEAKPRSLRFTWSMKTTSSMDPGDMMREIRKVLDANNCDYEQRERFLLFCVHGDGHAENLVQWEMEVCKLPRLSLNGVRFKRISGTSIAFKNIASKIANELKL
# Sequence of UniProt P14174 (P14174 whole entry, looked up): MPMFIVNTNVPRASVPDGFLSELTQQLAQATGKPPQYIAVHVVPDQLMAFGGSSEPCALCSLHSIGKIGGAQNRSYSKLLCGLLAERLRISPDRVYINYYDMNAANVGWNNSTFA
# Sequence of UniProt Q1ED39 (Q1ED39 whole entry, looked up): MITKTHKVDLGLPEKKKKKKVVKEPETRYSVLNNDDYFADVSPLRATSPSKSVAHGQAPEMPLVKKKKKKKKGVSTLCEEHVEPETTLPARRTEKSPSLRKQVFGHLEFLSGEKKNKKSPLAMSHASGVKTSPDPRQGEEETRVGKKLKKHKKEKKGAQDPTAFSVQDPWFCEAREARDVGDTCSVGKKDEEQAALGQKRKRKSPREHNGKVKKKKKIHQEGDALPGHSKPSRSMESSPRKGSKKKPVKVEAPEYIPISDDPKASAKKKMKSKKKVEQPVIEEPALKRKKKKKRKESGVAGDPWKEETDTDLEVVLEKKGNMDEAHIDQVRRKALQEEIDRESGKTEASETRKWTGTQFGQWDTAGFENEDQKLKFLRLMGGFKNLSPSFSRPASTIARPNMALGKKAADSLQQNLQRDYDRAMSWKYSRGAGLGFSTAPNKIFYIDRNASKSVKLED
# Sequence of UniProt Q9H8H3 (Q9H8H3 whole entry, looked up): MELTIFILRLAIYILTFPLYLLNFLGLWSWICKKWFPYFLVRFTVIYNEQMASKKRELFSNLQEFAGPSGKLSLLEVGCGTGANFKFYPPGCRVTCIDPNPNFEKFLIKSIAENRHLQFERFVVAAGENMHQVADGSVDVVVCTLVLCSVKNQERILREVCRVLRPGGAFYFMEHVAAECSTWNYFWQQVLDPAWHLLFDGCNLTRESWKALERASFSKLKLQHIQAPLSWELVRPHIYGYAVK
# Sequence of UniProt Q99797 (Q99797 whole entry, looked up): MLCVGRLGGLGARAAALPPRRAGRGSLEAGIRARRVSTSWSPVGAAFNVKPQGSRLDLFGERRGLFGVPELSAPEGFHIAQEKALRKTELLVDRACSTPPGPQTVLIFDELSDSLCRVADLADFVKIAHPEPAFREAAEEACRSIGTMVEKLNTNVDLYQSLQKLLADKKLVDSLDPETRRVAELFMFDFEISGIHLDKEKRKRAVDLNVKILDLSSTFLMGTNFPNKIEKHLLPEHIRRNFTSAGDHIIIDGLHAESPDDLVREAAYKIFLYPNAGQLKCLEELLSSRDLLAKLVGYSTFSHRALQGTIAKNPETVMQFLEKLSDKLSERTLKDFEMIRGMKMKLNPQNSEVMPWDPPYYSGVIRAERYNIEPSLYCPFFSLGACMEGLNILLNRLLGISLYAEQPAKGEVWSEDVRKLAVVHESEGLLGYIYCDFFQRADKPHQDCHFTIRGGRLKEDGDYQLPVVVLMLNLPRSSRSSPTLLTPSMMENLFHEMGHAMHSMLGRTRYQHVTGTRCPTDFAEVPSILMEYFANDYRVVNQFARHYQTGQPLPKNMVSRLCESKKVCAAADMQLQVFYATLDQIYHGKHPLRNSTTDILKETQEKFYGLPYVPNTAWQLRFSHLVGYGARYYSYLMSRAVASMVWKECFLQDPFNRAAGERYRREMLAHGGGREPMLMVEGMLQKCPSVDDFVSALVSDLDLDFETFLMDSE
# Sequence of UniProt A9UHW6 (A9UHW6 whole entry, looked up): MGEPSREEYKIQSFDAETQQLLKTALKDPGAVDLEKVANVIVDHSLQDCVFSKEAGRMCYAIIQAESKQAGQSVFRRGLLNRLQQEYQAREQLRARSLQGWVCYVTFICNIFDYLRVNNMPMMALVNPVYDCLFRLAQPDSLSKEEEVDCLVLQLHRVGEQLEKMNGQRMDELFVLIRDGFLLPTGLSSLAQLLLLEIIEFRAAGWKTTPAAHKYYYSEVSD
# Sequence of UniProt Q9HD34 (Q9HD34 whole entry, looked up): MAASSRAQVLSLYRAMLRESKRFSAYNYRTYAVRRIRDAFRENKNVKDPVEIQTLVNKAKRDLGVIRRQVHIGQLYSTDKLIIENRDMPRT
Target,log2 fold change (ibrutinib),log2 fold change [1],log2 fold change (ralimetinib),log2 fold change [2],log2 fold change [3],log2 fold change [4],log2 fold change [5],log2 fold change [6],log2 fold change [7],log2 fold change [8]
MINK1 (UniProt Q8N4C8),-0.003,0.013,0.042,-0.051,0.119,-0.144,-0.03,-0.008,0.013,0.021
MBD2 (UniProt Q9UBB5),0.013,0.018,-0.043,-0.03,0.016,-0.013,-0.017,-0.053,-0.048,0.007
MGST3 (UniProt O14880),0.06,-0.004,0.041,-0.046,-0.009,-0.004,-0.03,0.042,0.006,-0.025
MME (UniProt P08473),0.286,-0.093,-0.117,-0.156,-0.012,-0.024,-0.23,0.007,-0.025,-0.043
KMT2A isoform 3 (UniProt Q03164),-0.054,0.005,-0.008,-0.117,0.019,-0.114,-0.047,-0.046,0.025,0
MRPL46 (UniProt Q9H2W6),-0.101,0.018,0.048,0.026,-0.064,-0.002,0.005,-0.002,0.026,0.021
LYSMD3 (UniProt Q7Z3D4),0.098,-0.072,0.003,-0.046,-0.045,-0.099,-0.003,0.034,0.005,-0.01
METTL7A (UniProt Q9H8H3),0.113,-0.055,0.036,-0.025,0.017,0.016,-0.055,0.068,-0.033,-0.035
MAP7D3 (UniProt Q8IWC1),-0.073,0.005,0.023,-0.019,-0.22,0.035,0.009,0.046,0.087,-0.039
MCUB (UniProt Q9NWR8),0.127,0.013,0.054,0.045,-0.063,0.039,-0.219,0.443 (active),0.04,0.204
MOCS1 isoform 8 (UniProt Q9NZB8),0.186,0.08,-0.066,0.035,0.049,-0.005,-0.003,0.069,-0.026,-0.002
MICU2 (UniProt Q8IYU8),0.036,-0.095,-0.019,-0.026,-0.016,-0.019,-0.004,0.012,-0.018,0.013
MAP2K1 (UniProt Q02750),0.204,0.519 (active),-0.021,0.075,0,-0.024,-0.04,0.007,-0.012,-0.004
KNOP1 (UniProt Q1ED39),-0.079,-0.096,-0.096,-0.133,-0.031,0.052,-0.114,0.155,-0.033,-0.118
KLC4 isoform 3 (UniProt Q9NSK0),-0.007,0.012,0.008,-0.023,-0.024,-0.018,0.009,0.019,-0.001,0.003
KIF2A isoform 4 (UniProt O00139),0.031,0,0.017,0.009,0.002,-0.01,-0.002,-0.02,0.032,0.018
LYRM4 (UniProt Q9HD34),0.015,0.034,-0.036,-0.042,0.017,0.017,-0.027,0.109,-0.034,-0.009
KIF2C (UniProt Q99661),0.004,0.014,0.048,0.025,-0.014,-0.005,-0.004,0.004,0.039,0.016
MIPEP (UniProt Q99797),0.041,0.054,0.027,0.07,-0.02,-0.001,-0.003,-0.067,0.044,0.003
MBLAC2 (UniProt Q68D91),0.05,-0.005,0.069,0.003,0.035,0.04,0.037,-0.013,-0.044,-0.019
MORF4L1 isoform 2 (UniProt Q9UBU8),-0.038,-0.012,0.011,-0.062,0.019,-0.034,-0.089,0.01,0.003,0.021
MCMBP isoform 2 (UniProt Q9BTE3),-0.032,-0.055,-0.138,0.068,0.114,-0.111,-0.05,0.063,0.12,0.005
MIF4GD isoform 3 (UniProt A9UHW6),0.108,-0.032,-0.04,-0.014,0.016,-0.002,-0.049,0,-0.04,-0.004
MARK3 (UniProt P27448),0.03,-0.081,0.028,-0.016,0.041,0.005,-0.009,0.075,0.016,0
MED12 isoform 2 (UniProt Q93074),0.004,-0.019,0.022,-0.009,-0.005,0.009,0.003,-0.005,0.037,0.02
MINDY1 isoform 3 (UniProt Q8N5J2),0.199,0,0.001,-0.121,-0.022,-0.179,-0.161,-0.034,0.015,0.065
MIF (UniProt P14174),0.101,-0.057,-0.002,0.01,0.003,-0.095,0.009,-0.004,-0.019,0.049
MRPL19 (UniProt P49406),0.067,0.027,0.034,-0.057,0.029,-0.021,0.01,-0.013,0.023,-0.002
MECR (UniProt Q9BV79),0.025,-0.029,-0.006,-0.049,0.008,0.008,0.058,-0.006,0.006,0.011
MAP2K4 isoform 2 (UniProt P45985),0.051,0.316,-0.029,-0.015,0.042,-0.008,0.006,-0.055,0.033,-0.045
